Test results taken from the supplement of paper PMC6555819.

Tested on: PPARg:RXRa DBDmut IVT, anti-RXR (DBD mutation: RXRa K156A/R161A, NR concentration 270 nM, RXRa partner concentration 90 nM)
Assay: PBM binding z-score (relative to random genomic background probes); higher = stronger binding; sequences stand for … in GC…GCGATTGACAGCGTAGAATGAAGG
Outline: (§1)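 Binding z-scores were set against random background probes. The data came from custom Agilent 4×180K protein-binding microarrays carrying double-stranded probes with 34-nt variable regions, incubated 1 h with ligand-free nuclear receptor dimers. Partner-specific antibodies detected binding, and scanned fluorescence was regression-normalized.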

Row | Sequence | PBM binding z-score
1 | CGTCCAAGCTCAAGGTCAGTGAAAGAGACTCGAA | -0.0335
2 | TAGCCTAGGTCATGCGGTCCAGTATAGTGTCGGC | 1.68
3 | ACTAGCAGGCCAAGTTAGGGTCACTCAAACAAAG | 0.489
4 | GGAACGAGGGCAAAGCTGATAGCATCTGTCGACG | 4.19
5 | ATCTCAAGGTAACCAAGTTCAGTGAATGCCGAAC | 0.508
6 | CGAACTAGGTCATCCACGACAGTGAATACATTGA | 7.98
7 | CGAACGAGGGCATGTGTTGATAGCAAATGCCGAT | 2.61
8 | ACAGACAGGTGCTGAAGGTAACTCAGGCTATCAT | -0.133
9 | CCGACTGGGGCAAAGGTTACCGTACTCAGTACGA | 4.82
10 | GCTCGGAGTACAAGGTCAGAGCTTTGTCCGTAGA | 0.542
11 | TCTCGGAGGACACGAAAGTTCAGAGCTCGACATC | 1.71
12 | CCTCGGAGGACAGAAGGTCAGACCTGTCCGCTTT | 0.156
13 | ATCTCTAGGTAAAGTTCAGTCAAAGATCGATAGA | 1.91
14 | CCTTACGGATCAAGGTTATAGCACGGGTGGTACG | -0.655
15 | AGAACGAGGGCACGCAGAGTTGATAGCAGAGTAG | 4.1
16 | TCTGCTCGGTCAACGATGGTCAGCTAATCTGCTA | 1.1
17 | CCGGACAGGTGAAAGGTAACTCAGTCTGGTACGC | 1.68
18 | CCTCGGAGGACAGAAGGTCACAGCTGTCCGCTTT | 0.643

Tested on: PPARg:RXRa IVT, anti-PPARg (NR concentration 270 nM, RXRa partner concentration 90 nM)
Assay: as above
Outline: as §1

Row | Sequence | PBM binding z-score
19 | ATTACAGGGTCATCGTAGGCCAGAGTACGCACAG | 4.43
20 | ACTCGGAGGACAAAGGTCAGATCTACGCCAGTGA | 3.13
21 | TTACCAAGGTGAGCTGAGGTCGCTGATCCAACTC | 1.87
22 | CCTCGGAGGACAGAAGGTCTGAGCTGTCCGCTTT | -0.94
23 | GCCTACGGGTCAAAGGTTATAGCATGAATAGAAT | 4.99
24 | TAGCCTAGGTCAGTGGGCCAGTATAGTACGCATC | 3.72
25 | CCTAGCAGGCCAATCTGGGGCACTCAAGGCTTGA | 3.96
26 | GCTCGGAGGACCAGGTCAGAGCTTTGTCCGTAGA | -0.0399
27 | GCTATTAGTTCAAAGGGCAACCGAATGATTCTCG | 1.81
28 | ACAGACAGGTGGTGAAGGTAACTCAGGCTATCAT | 0.0629
29 | TCTAGTTGGTCAAAGTTCACACACTCGAAATGCG | 4.89
30 | TCACCAAGGTGAGCTGAGGTCGTTGATCCAACTC | 1.53
31 | CCTGCTAGGTCAATGGGCAGCTAAAGCAGCTCGC | 3.4
32 | TCGAGTAGGTTAGTAGGGGCATTCAGCCAACATA | 3.4
33 | TCGAGTAGGTTACCAATGGGGCATGCAGCTTTCT | 2.63
34 | TCGTGTAGGTTACCAATGGGGCATTCAGCTTTCT | 2.01
35 | TCAGACAGGTGAAGGTAACTGAGGTACGCAGTCG | 1.54
36 | ATCTCTAGGTAAAGATAGTTCAGTGAATGCAAAT | 1.66
37 | TCTAGTTGTTCACGGAGGTCACACACGACGGGTA | 2.51
38 | TAGCCTAGCTCATGGGCCAGTATACCACGCGAAC | -0.618

Row | Sequence | PBM binding z-score
39 | CAAACTAGGTCCAAGGTCAAAGTCGAGCCAACCA | 4.91
40 | ATCTCTAGGTAAGACTCAGTTTAGTGAAGAACGC | 1.06
41 | CGTCCAAGCTCAAGGTCAGTGAAAGAGACTCGAA | 0.547
42 | TAGCCTAGGTCATGCGGTCCAGTATAGTGTCGGC | 3.01
43 | ACTAGCAGGCCAAGTTAGGGTCACTCAAACAAAG | 1.32
44 | GGAACGAGGGCAAAGCTGATAGCATCTGTCGACG | 2.81
45 | ATCTCAAGGTAACCAAGTTCAGTGAATGCCGAAC | 1.32
46 | CGAACTAGGTCATCCACGACAGTGAATACATTGA | 8.15
47 | CGAACGAGGGCATGTGTTGATAGCAAATGCCGAT | 1.67
48 | ACAGACAGGTGCTGAAGGTAACTCAGGCTATCAT | -0.503
49 | CCGACTGGGGCAAAGGTTACCGTACTCAGTACGA | 5.85
50 | GCTCGGAGTACAAGGTCAGAGCTTTGTCCGTAGA | 0.648
51 | TCTCGGAGGACACGAAAGTTCAGAGCTCGACATC | -0.0575
52 | CCTCGGAGGACAGAAGGTCAGACCTGTCCGCTTT | 0.0592
53 | ATCTCTAGGTAAAGTTCAGTCAAAGATCGATAGA | 2.68
54 | CCTTACGGATCAAGGTTATAGCACGGGTGGTACG | 0.0573
55 | AGAACGAGGGCACGCAGAGTTGATAGCAGAGTAG | 4.09
56 | TCTGCTCGGTCAACGATGGTCAGCTAATCTGCTA | 1.1
57 | CCGGACAGGTGAAAGGTAACTCAGTCTGGTACGC | 2.68
58 | CCTCGGAGGACAGAAGGTCACAGCTGTCCGCTTT | 1.32

Tested on: PPARg DBDmut:RXRa IVT, anti-PPARg (DBD mutation: PPARg1 K132A/R137A, NR concentration 270 nM, RXRa partner concentration 90 nM)
Assay: as above
Outline: as §1

Row | Sequence | PBM binding z-score
59 | ATTACAGGGTCATCGTAGGCCAGAGTACGCACAG | 2.06
60 | ACTCGGAGGACAAAGGTCAGATCTACGCCAGTGA | 0.263
61 | TTACCAAGGTGAGCTGAGGTCGCTGATCCAACTC | -1.62
62 | CCTCGGAGGACAGAAGGTCTGAGCTGTCCGCTTT | -1.16
63 | GCCTACGGGTCAAAGGTTATAGCATGAATAGAAT | 1.03
64 | TAGCCTAGGTCAGTGGGCCAGTATAGTACGCATC | -0.247
65 | CCTAGCAGGCCAATCTGGGGCACTCAAGGCTTGA | -0.514
66 | GCTCGGAGGACCAGGTCAGAGCTTTGTCCGTAGA | -1.45
67 | GCTATTAGTTCAAAGGGCAACCGAATGATTCTCG | 0.146
68 | ACAGACAGGTGGTGAAGGTAACTCAGGCTATCAT | -0.371
69 | TCTAGTTGGTCAAAGTTCACACACTCGAAATGCG | 1.12
70 | TCACCAAGGTGAGCTGAGGTCGTTGATCCAACTC | -0.807
71 | CCTGCTAGGTCAATGGGCAGCTAAAGCAGCTCGC | -0.844
72 | TCGAGTAGGTTAGTAGGGGCATTCAGCCAACATA | 0.408
73 | TCGAGTAGGTTACCAATGGGGCATGCAGCTTTCT | -0.851
74 | TCGTGTAGGTTACCAATGGGGCATTCAGCTTTCT | 0.246
75 | TCAGACAGGTGAAGGTAACTGAGGTACGCAGTCG | 0.121
76 | ATCTCTAGGTAAAGATAGTTCAGTGAATGCAAAT | 1.03
77 | TCTAGTTGTTCACGGAGGTCACACACGACGGGTA | 0.302
78 | TAGCCTAGCTCATGGGCCAGTATACCACGCGAAC | 0.0751

Row | Sequence | PBM binding z-score
79 | CAAACTAGGTCCAAGGTCAAAGTCGAGCCAACCA | 0.406
80 | ATCTCTAGGTAAGACTCAGTTTAGTGAAGAACGC | 1.01
81 | CGTCCAAGCTCAAGGTCAGTGAAAGAGACTCGAA | -0.701
82 | TAGCCTAGGTCATGCGGTCCAGTATAGTGTCGGC | -0.501
83 | ACTAGCAGGCCAAGTTAGGGTCACTCAAACAAAG | 0.153
84 | GGAACGAGGGCAAAGCTGATAGCATCTGTCGACG | 0.774
85 | ATCTCAAGGTAACCAAGTTCAGTGAATGCCGAAC | 0.386
86 | CGAACTAGGTCATCCACGACAGTGAATACATTGA | 5.88
87 | CGAACGAGGGCATGTGTTGATAGCAAATGCCGAT | 0.15
88 | ACAGACAGGTGCTGAAGGTAACTCAGGCTATCAT | -0.162
89 | CCGACTGGGGCAAAGGTTACCGTACTCAGTACGA | 0.024
90 | GCTCGGAGTACAAGGTCAGAGCTTTGTCCGTAGA | -1.36
91 | TCTCGGAGGACACGAAAGTTCAGAGCTCGACATC | -0.141
92 | CCTCGGAGGACAGAAGGTCAGACCTGTCCGCTTT | -1.1
93 | ATCTCTAGGTAAAGTTCAGTCAAAGATCGATAGA | 1.08
94 | CCTTACGGATCAAGGTTATAGCACGGGTGGTACG | -0.059
95 | AGAACGAGGGCACGCAGAGTTGATAGCAGAGTAG | 0.653
96 | TCTGCTCGGTCAACGATGGTCAGCTAATCTGCTA | -0.37
97 | CCGGACAGGTGAAAGGTAACTCAGTCTGGTACGC | -0.561
98 | CCTCGGAGGACAGAAGGTCACAGCTGTCCGCTTT | -1.36
